The source of these data is the supplement of paper PMC6555819.

Experiment in all cases: PBM binding z-score (relative to random genomic background probes); higher = stronger binding; sequences stand for … in GC…GCGATTGACAGCGTAGAATGAAGG
Assay [1] concerns RARb homodimer (NR concentration 270 nM). In a few lines: (§1)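 Antibodies against each partner of ligand-free nuclear receptor dimers (one per run) detected binding on custom Agilent 4×180K protein-binding microarrays after 1 h incubation. The double-stranded probes had 34-nt variable regions carrying direct-repeat seeds, single-nucleotide variants, half-site ablations and random human genomic background sequences. Binding z-scores, from regression-normalized fluorescence, use the random background probes as reference.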

Assay [2] has as its system RARg:RXRa (NR concentration 270 nM, RXRa partner concentration 90 nM). An outline of the steps:
as §1

Assay [3] concerns RARg homodimer (NR concentration 270 nM). An outline of the steps:
as §1

Assay [4] relates to RXRa DBDmut IVT, anti-RXR (DBD mutation: RXRa K156A/R161A, NR concentration 90 nM). An outline of the steps: as §1
Assay [5] has as its system RXRa homodimer (NR concentration 180 nM). An outline of the steps:
as §1

The test system of assay [6] is THRa:RXRa (NR concentration 90 nM, RXRa partner concentration 90 nM). In a few lines: as §1
The test system of assay [7] is THRa homodimer (NR concentration 90 nM). An outline of the steps:
as §1

Assay [8] concerns VDR homodimer (NR concentration 270 nM). An outline of the steps:
as §1

Consider CGAACTATGTCATCCAGGACAGTGAATACATTGA, for which the PBM binding z-score in assay [1] was 0.612; in assay [2], 0.908; in assay [3], 1.14; in assay [4], 0.468; in assay [5] it was 0.578; in assay [6], 1.71. Moreover, the PBM binding z-score was 0.973 in assay [7] and 0.592 in assay [8].

CGAACTAGGTCATCCCGGACAGTGAATACATTGA: the PBM binding z-score was found to be 2.84 in assay [1]; 3.68 in assay [2]; 4.66 in assay [3]; 2.33 in assay [4]; 2.6 in assay [5]; 2.86 in assay [6]. For the same sequence, the PBM binding z-score in assay [7] was found to be 1.4; in assay [8], 1.91.

With CCTAGTTGGACAAGGTCACACACGCTATAGGTAC, the PBM binding z-score amounted to 4.19 in assay [1]; 4.24 in assay [2]; 4.16 in assay [3]; 1.75 in assay [4]; 4.4 in assay [5]; 3.93 in assay [6]. The PBM binding z-score was determined as 3.3 in assay [7] and 3.14 in assay [8].

As for TCATATAGGTTATACAGGTGAAAGTCGGCATCTA, the PBM binding z-score in assay [1] is 1.48; in assay [2] it was 1.73; in assay [3] it was 1.29; in assay [4], 2.09; in assay [5] it was 2.2; in assay [6] it was 1.92. Also, the PBM binding z-score in assay [7] turned out to be 0.477; in assay [8], 0.534.

For CCCGCTAGGTCAATGGTCAGCTAAAGCAGCTCGC, the PBM binding z-score was determined as 3.03 in assay [1]; 3.62 in assay [2]; 4.76 in assay [3]; 1.28 in assay [4]; 2.37 in assay [5]; 2.27 in assay [6]. The PBM binding z-score in assay [7] is 0.886; in assay [8], -0.00101.

Consider TAGCCTAGGTCAGATCGGGCCAGTATACGCTATA, for which the PBM binding z-score in assay [1] was 2.17; in assay [2], 2.61; in assay [3], 3.1; in assay [4], -0.634; in assay [5], 1.44; in assay [6] it was 4.09. Further, the PBM binding z-score in assay [7] was 0.0638; in assay [8], -0.176.

AGAATGAGGTTAAGATCAGGGGAACAGAATACAT: the PBM binding z-score in assay [1] stood at 1.37; in assay [2], 2.14; in assay [3], 1.59; in assay [4] it was 1.58; in assay [5] it was 2.52; in assay [6], 2.8. The values for the PBM binding z-score in assay [7] and in assay [8] were 1.34 and 0.727, respectively.

For the sequence AGAACGAGGGCACGCTGTGTTGATAGCAGAGTAG, the PBM binding z-score in assay [1] was found to be 1.05; in assay [2], 1.82; in assay [3], 2.12; in assay [4], 1.76; in assay [5] it was 1.23; in assay [6], 1.53. In addition, the PBM binding z-score was -0.0988 in assay [7] and 0.651 in assay [8].

Regarding GCTAGTTGGTCTGTAAAAGGTCACACACCGGTCG, the PBM binding z-score in assay [1] was found to be 5.02; in assay [2] it was 5.01; in assay [3], 4.62; in assay [4], 0.681; in assay [5], 5.65; in assay [6] it was 3.52. For the same sequence, the PBM binding z-score was determined as 1.78 in assay [7] and 1.81 in assay [8].

With GCGACTGGGGCATCAGCAGGGTACCATAACTTAA, the PBM binding z-score in assay [1] was 0.489; in assay [2], 0.0941; in assay [3] it was 0.0483; in assay [4] it was -0.313; in assay [5], -0.0228; in assay [6] it was 0.147. Moreover, the PBM binding z-score in assay [7] was -0.7; in assay [8], -0.477.

Take TCTTGTAGATAAAGCAGGTTAAGAAAGCCTGAGT: the PBM binding z-score was 0.29 in assay [1]; 0.138 in assay [2]; 0.0703 in assay [3]; 0.785 in assay [4]; 0.499 in assay [5]; 0.47 in assay [6]. Besides, the PBM binding z-score in assay [7] is -0.334; in assay [8], 0.374.

Regarding CCTCGGAGGACAGCAGGAGGTCAGAGCTGCCAGA, the PBM binding z-score in assay [1] was 3.24; in assay [2] it was 3.07; in assay [3] it was 2.93; in assay [4], -0.25; in assay [5] it was 1.56; in assay [6], 2.41. Also, the values for the PBM binding z-score in assay [7] and in assay [8] were 0.786 and 0.762, respectively.

For TCTAGTTGGTCAAAGGTCACAAACTCGAAATGCG, the PBM binding z-score in assay [1] was 4.92; in assay [2] it was 6.76; in assay [3], 6.07; in assay [4] it was 1.79; in assay [5] it was 7.88; in assay [6], 3.84. Moreover, the PBM binding z-score in assay [7] worked out at 1.73; in assay [8], 2.43.

Take AGAATGAGGTTATACGTAGAGCAGGGAAGAAAGT: the PBM binding z-score in assay [1] turned out to be 0.854; in assay [2], 1.69; in assay [3], 0.941; in assay [4], 1.58; in assay [5], 2.1; in assay [6], 2.19. Moreover, the PBM binding z-score is 0.488 in assay [7] and 0.731 in assay [8].

As for TCGAGGAGGTTAGGGGCATTCAGAATGGCGTCGA, the PBM binding z-score was determined as 1.36 in assay [1]; 0.847 in assay [2]; 0.702 in assay [3]; 0.518 in assay [4]; 1.22 in assay [5]; 1.34 in assay [6]. Besides, the results for the PBM binding z-score in assay [7] and in assay [8] were 0.547 and 1.07, respectively.

Regarding GCAGACAGGTGAAACGCAGATAACTCAGGGTGGC, the PBM binding z-score in assay [1] was -0.0268; in assay [2], 0.355; in assay [3], 0.45; in assay [4], -0.555; in assay [5], 0.883; in assay [6], 0.121. The PBM binding z-score in assay [7] was -0.589; in assay [8] it was -0.804.

In the case of CATACAGGCTCAGCTAGGCCAGAGTAGGGACGGC, the PBM binding z-score in assay [1] was -0.642; in assay [2], -0.268; in assay [3] it was 0.0433; in assay [4] it was -0.877; in assay [5], -0.366; in assay [6], -0.349. The PBM binding z-score in assay [7] is -0.416; in assay [8] it was -0.751.

In the case of CAAACTAGGTCACAGAGGTCTAAGTCCGTGCGTA, the PBM binding z-score in assay [1] turned out to be 3.5; in assay [2] it was 4.44; in assay [3], 4.87; in assay [4] it was 1.85; in assay [5], 3.76; in assay [6], 3.54. Also, the PBM binding z-score in assay [7] was 1.82; in assay [8], 1.87.
